Screening results deposited in PubChem by several laboratories.
NOD2-RIPK2 inh = inhibitors of human NOD2-RIPK2 interaction; O43353; 360,000 compounds, 0.38% hits; CHO BLA complementation NOD2-RIPK2, CCF4 ratio; inhibition, % at 4.98 µM; in the data active means inhibition above about 21%;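 further: 0% = vehicle only and 100% = reference blocker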
Neddylation inh = blocks human cullin neddylation | TR-FRET cullin neddylation, biochemical | inhibition, % at 25 µM | 360,000 compounds, 0.58% hits; in the data active means inhibition above about 36%
GC-B act = GC-B (human) receptor activation. P20594. HEK293-GC-B cells, CNP EC30, cGMP TR-FRET; 0% at EC30 CNP, 100% saturating CNP. activation, % at 10 µM. 370,000 compounds, 0.11% hits;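 active means activation at 10 µM reaching about 35% in either raw or pattern-adjusted values, limit read from the data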
NPR1 activator = GC-A (human) enzyme activation. P16066. HEK293 GC-A cells, cGMP TR-FRET, EC30 ANP; 0% at EC30 ANP, 100% saturating ANP. activation, % at 10 µM. 370,000 compounds, 0.14% hits. AID 1671463; in the data active means activation above about 40%
Target sequence (P16066 whole entry, looked up): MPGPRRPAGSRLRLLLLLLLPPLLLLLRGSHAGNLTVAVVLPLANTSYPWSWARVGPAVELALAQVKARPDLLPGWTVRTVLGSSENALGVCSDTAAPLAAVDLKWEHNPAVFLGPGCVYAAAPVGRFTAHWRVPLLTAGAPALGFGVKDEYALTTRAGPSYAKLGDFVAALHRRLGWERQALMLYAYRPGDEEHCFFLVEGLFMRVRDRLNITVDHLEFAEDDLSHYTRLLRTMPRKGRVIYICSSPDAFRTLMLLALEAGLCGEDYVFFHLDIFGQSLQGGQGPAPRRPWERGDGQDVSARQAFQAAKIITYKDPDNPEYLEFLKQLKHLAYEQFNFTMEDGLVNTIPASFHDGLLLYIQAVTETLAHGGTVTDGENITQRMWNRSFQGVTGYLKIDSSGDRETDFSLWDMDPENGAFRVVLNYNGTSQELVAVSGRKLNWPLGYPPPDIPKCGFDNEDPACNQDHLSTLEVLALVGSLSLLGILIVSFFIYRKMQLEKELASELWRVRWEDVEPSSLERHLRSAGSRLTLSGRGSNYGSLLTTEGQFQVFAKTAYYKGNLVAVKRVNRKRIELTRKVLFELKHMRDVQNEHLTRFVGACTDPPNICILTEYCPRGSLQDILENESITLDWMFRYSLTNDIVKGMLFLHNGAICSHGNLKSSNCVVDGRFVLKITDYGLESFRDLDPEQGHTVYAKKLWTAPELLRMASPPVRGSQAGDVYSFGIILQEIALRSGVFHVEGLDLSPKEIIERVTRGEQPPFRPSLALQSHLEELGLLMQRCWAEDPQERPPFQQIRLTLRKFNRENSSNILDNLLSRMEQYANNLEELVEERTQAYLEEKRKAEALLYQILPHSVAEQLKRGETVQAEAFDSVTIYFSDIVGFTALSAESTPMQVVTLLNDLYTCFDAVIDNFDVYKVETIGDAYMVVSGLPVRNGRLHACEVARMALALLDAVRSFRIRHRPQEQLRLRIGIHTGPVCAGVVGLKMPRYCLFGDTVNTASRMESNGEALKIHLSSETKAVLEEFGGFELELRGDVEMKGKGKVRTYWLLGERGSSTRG
TLR4 MyD88 comp = blocks binding of human TLR4 to MyD88 | O00206+Q99836 | HeLa CL3-4 TLR4/MyD88 BLA complementation, FRET ratio | inhibition, % at 8.4 µM | 200,000 compounds, 0.18% hits | AID 861; in the data active means inhibition above about 25%;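 further: 0% = vehicle and 100% = reference inhibitor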
TLR9-MyD88 block = inhibitors of human TLR9-MyD88 binding; CHO BLA complementation TLR9-MyD88, CCF4 FRET ratio; inhibition, % at 4.98 µM; 340,000 compounds, 0.21% hits; AID 504734;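 active means inhibition above the mean over all tested compounds plus 3 SD, cut at about 21% in these data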;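 further: 0% = DMSO only wells and 100% = clavulanate BLA inhibitor control wells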
Neddyl inh conf = confirmation of human cullin neddylation inhibitors | calls only at 25 µM | 1,800 compounds, 13% hits | TR-FRET cullin neddylation biochemical assay | shares compounds with Neddylation inh; in the data active means inhibition above about 40%;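 further: neddylation substrate is the cullin 1 ring ligase complex with SKP2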
* hit, by the source's call; i = inactive; . = not tested or not shown; + = active, no number. In the library only some 1.2% were active in any assay of this set; here they are far more common.

SMILES | NOD2-RIPK2 inh | Neddylation inh | GC-B act | NPR1 activator | TLR4 MyD88 comp | TLR9-MyD88 block | Neddyl inh conf
NC(=O)COC(=O)c1ccccc1Nc1ccc(SC(F)F)cc1 | 5 | 41* | 2 | 26 | -1 | -9 | i
Cc1c(OC(C)C(=O)NCC2CCC(C(=O)O)CC2)ccc2c3c(c(=O)oc12)CCCC3 (configuration not stated) | 2 | 55* | 4 | 1 | . | -13 | i
CC(C)N1CCc2c(sc(NC(=O)c3ccc(C(=O)c4ccccc4)cc3)c2C(N)=O)C1 | 2 | -6 | -1 | 6 | . | 3 | .
O=C(CSc1ccc(-c2ccc(F)cc2)nn1)NCC1CCCO1 (configuration not stated) | -10 | -4 | 0 | 2 | 2 | 2 | .
Cc1ccnc(NS(=O)(=O)c2cccs2)c1 | 3 | 20 | -1 | 4 | 1 | 0 | .
C[C@H]1[C@@H](OC(=O)N2CCOCC2)CC[C@@]23CCCN2C(=O)CCC[C@@H]13 | . | . | 0 | 2 | . | . | .
COc1cccc(C(NC(C)=O)c2nc(-c3cccc(C#N)c3)cs2)c1 (configuration not stated) | -14 | -45 | -4 | -5 | . | . | .
O=C(NCCc1ccccc1)OCc1cn(Cc2ccccc2C(F)(F)F)nn1 | . | . | 7 | 2 | . | . | .
CN(c1cccc(F)c1)c1cc2c(c3c1ccn3C)C1CCC2O1 (configuration not stated) | -20 | -50 | 4 | 4 | . | . | .
CC(C)CSc1nnc(-c2ccco2)n1C | . | . | -2 | 2 | . | . | .
COc1cc(-c2cc(NC(C)=O)c3ncc(-c4ccc(F)cc4)n3c2)cc(OC)c1OC | -3 | 28 | 28 | 23 | . | . | .
COc1ccc(/C=C/C(=O)NC(=S)NNC(=O)c2cc(OC)c(OC)c(OC)c2)cc1 | 0 | 48* | 0 | -2 | . | -1 | i
Cc1[nH]c2ccc(C(=O)OC(C)C(=O)N(C)c3ccccc3)cc2c1C (configuration not stated) | -8 | 41* | . | . | . | -5 | i
COC(=O)c1ccc(CN(c2ccccn2)S(=O)(=O)c2ccccc2)cc1 | -2 | 41* | 10 | 1 | -1 | 7 | i
COc1cccc(-n2c(N)c(C(=O)Nc3c(C)n(C)n(-c4ccccc4)c3=O)c3nc4ccccc4nc32)c1 | 1 | 51* | 3 | 7 | . | -2 | i
Nc1[nH]c(C(=O)c2ccccc2)c(-c2ccc3ccccc3c2)c1C(=O)NCCc1ccc(Cl)cc1 | . | . | -2 | -6 | . | . | .
O=[N+]([O-])c1ccc(NN=C(Oc2ccccc2)c2ccc([N+](=O)[O-])cc2)cc1 | 2 | -51 | -6 | 1 | . | 3 | .
N#CCC[C@@H]1CC[C@]2(CCCN(S(=O)(=O)c3ccccc3)C2)O1 | . | . | -8 | 2 | . | . | .
CC(=O)Nc1cccc(-c2cc(NC=O)c3ncc(-c4ccc(C(C)=O)cc4)n3c2)c1 | -9 | 42* | 5 | 10 | . | . | i
CN1C(=O)CCS(=O)(=O)C1c1ccc(Cl)c(Cl)c1 (configuration not stated) | 5 | 3 | 0 | 1 | . | 2 | .
COc1cccc2[nH]c3ccccc3c(=O)c12 | -3 | . | . | . | . | -7 | .
O=C(N/N=C/c1c(O)n(Cc2ccccc2)c(=O)c2ccccc12)c1cccnc1 | 19 | 42* | -3 | 4 | 5 | 20 | .
CC(=O)CC[C@H]1CC[C@]2(CCCN(Cc3nccn3C)C2)O1 | . | . | -5 | 1 | . | . | .
O=C(Nc1cccc(C(=O)NC2CC2)c1)c1ccccc1 | -3 | 0 | 0 | -2 | . | -3 | .
COC(=O)C1CN(C2CCCC2)CCS(=O)(=O)N1Cc1cn(Cc2ccccc2)nn1 (configuration not stated) | . | . | 5 | 1 | . | . | .
SMILES | NOD2-RIPK2 inh | Neddylation inh | GC-B act | NPR1 activator | TLR4 MyD88 comp | TLR9-MyD88 block | Neddyl inh conf
c1ccc(-c2cc(-c3nnc4sc(Cc5cccs5)nn34)[nH]n2)cc1 | . | . | -7 | 6 | . | . | .
CC1(C)Cc2c(sc3nc(-c4cccs4)n(N)c(=O)c23)CO1 | -4 | 44* | -1 | 2 | 10 | 4 | i
CCOC(=O)c1ccccc1N=Cc1c(O)c2ccccc2oc1=O | 3 | 40* | 1 | 1 | . | -6 | i
O=C(CSc1nnc(-c2ccccc2)n1-c1ccc(Cl)cc1)Nc1ccccc1-c1ccccc1 | . | . | -13 | -15 | . | . | .
CN(C)CCCNc1c2c(nc3cc(-c4cccc(F)c4)nn13)CCC2 | 0 | 43* | -12 | -4 | -14 | 1 | i
COc1cc(C2C(C#N)=C(N)N(c3ccc(F)cc3)C3=C2S(=O)(=O)CC3)ccc1O (configuration not stated) | 2 | 47* | -6 | -1 | 12 | -1 | i
CC(NC(=O)C1=CC=CN2CCS(=O)(=O)N=C12)c1ccc(Cl)c(Cl)c1 (configuration not stated) | 0 | 44* | 2 | -1 | . | -6 | +
O=C(NCc1ccccc1)C(c1cc2ccccc2o1)n1c(=O)c(-c2ccccc2)nc2ccccc21 (configuration not stated) | 1 | 0 | -6 | -5 | . | . | .
Cc1cccc(-n2c(SCC(=O)O)nc3sc4c(c3c2=O)CCCC4)c1 | 1 | 7 | 45* | -1 | -7 | -13 | .
Cc1cccc(NC(=O)CSc2nc(=O)n(CCCN3CCOCC3)c3c2CCCC3)c1C | -1 | -4 | 5 | -2 | . | 2 | .
CC(C)CNC(=O)C1(C)CCN1C(=O)c1ccc(C(C)(C)C)cc1 (configuration not stated) | -6 | -3 | -1 | -2 | . | . | .
CCC(NC(=O)Cc1cccs1)c1ccccc1 (configuration not stated) | 5 | -8 | 68* | 1 | . | -6 | .
CCCC(=O)N1CCC[C@]2(CC[C@@H](CCC(C)=O)O2)C1 | . | . | -2 | 5 | . | . | .
O=C(N/N=C/c1ccccc1)c1cccc2ccccc12 | -8 | 0 | 3 | 1 | . | 0 | .
